According to ChEMBL document CHEMBL2218924, “A broad activity screen in support of a chemogenomic map for kinase signalling research and drug discovery” (Biochem J, 2013):

biological target: Serine/threonine-protein kinase PLK1 (Homo sapiens) (UniProt P53350); details: at 10 µM
Sequence (P53350 whole entry): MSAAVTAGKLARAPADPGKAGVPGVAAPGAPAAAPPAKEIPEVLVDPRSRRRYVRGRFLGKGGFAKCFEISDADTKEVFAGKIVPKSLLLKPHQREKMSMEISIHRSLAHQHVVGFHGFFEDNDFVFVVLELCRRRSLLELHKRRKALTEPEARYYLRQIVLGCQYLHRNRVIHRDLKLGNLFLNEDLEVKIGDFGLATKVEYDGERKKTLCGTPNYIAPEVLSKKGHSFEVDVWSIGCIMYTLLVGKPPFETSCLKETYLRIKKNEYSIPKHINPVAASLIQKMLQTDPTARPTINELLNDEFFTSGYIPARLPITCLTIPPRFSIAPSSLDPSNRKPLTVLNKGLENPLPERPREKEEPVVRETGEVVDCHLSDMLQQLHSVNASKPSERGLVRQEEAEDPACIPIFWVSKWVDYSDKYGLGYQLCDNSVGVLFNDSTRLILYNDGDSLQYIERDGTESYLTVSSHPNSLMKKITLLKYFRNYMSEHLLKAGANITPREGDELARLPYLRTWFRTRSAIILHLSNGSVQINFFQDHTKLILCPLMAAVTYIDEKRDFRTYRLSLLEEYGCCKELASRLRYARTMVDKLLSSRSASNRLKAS

Point of comparison: `CC(=O)O/N=C1\C(=C2\C(=O)Nc3cc(Br)ccc32)Nc2ccccc21`, residual activity 76%. Against it:
- COc1ccc(CNc2nc(N(CCO)CCO)nc3c2ncn3C(C)C)cc1 — lower, 58%
- O=C1NC(=O)c2c1c1c3ccccc3[nH]c1c1[nH]c3cc(Br)ccc3c21 — higher, 90%
- O=C1Nc2ccccc2/C1=C1/Nc2ccccc2/C1=N\OCCC(O)CO (stereo not given) — lower, 75%
- COc1cccc(-c2cc(=O)c3ccccc3o2)c1N — higher, 102%
- CO[C@H]1C[C@@H]2CC[C@@H](C)[C@@](O)(O2)C(=O)C(=O)N2CCCC[C@H]2C(=O)O[C@H]([C@H](C)C[C@@H]2CC[C@@H](O)[C@H](OC)C2)CC(=O)[C@H](C)/C=C(\C)[C@@H](O)[C@@H](OC)C(=O)[C@H](C)C[C@H](C)/C=C/C=C/C=C/1C — lower, 66%
- O=[N+]([O-])c1ccc(-c2nc(-c3ccc(F)cc3)c(-c3ccncc3)[nH]2)cc1 — higher, 80%
- COc1cc2ncnc(Nc3ccc(O)c(Br)c3)c2cc1OC — lower, 54%
- Cc1ccc(NC2=CC(=O)c3sc(C)nc3C2=O)cc1 — higher, 89%
- CC[n+]1c(/C=C/N(C)c2ccccc2)n(-c2ccccc2)c2ccc(-c3nc4ccccc4s3)cc21 — higher, 90%
- O=c1c2ccccc2[nH]c(=S)n1CCN1CCC(=C(c2ccc(F)cc2)c2ccc(F)cc2)CC1 — lower, 68%
- COc1ccc(OC)c2c(=S)c3ccccc3[nH]c12 — higher, 91%
- Cn1cnc2cc3c(Nc4cccc(Br)c4)ncnc3cc21 — higher, 82%
- NC(=O)c1ccc2[nH]c(-c3ccc(Oc4ccc(Cl)cc4)cc3)nc2c1 — lower, 69%
- Oc1n[nH]c2nnc(-c3c(-c4ccccc4)nn4ccccc34)cc12 — higher, 83%
